The whole screen tested about 360,000 compounds, of which about 25,000 (6.9%) were called active. A call without a number means that no potency is given here. Roughly 9% stayed inconclusive and do not appear here. Calls follow the shape of the dose curve; as a rule, active = well fitted inhibition curve with a large enough effect; inconclusive = small, poorly fitted or top-dose-only effect; inactive = flat fitted curve, though single readings scatter. The full list was thinned out, with actives kept by preference.
target: Luciferin 4-monooxygenase (Photinus pyralis) (UniProt P08659); assay: qHTS profiling assay for firefly luciferase inhibitor/activator using purifed enzyme and Km concentrations of substrates (counterscreen for miR-21 project); details: purified FLuc, luminescence inhibition; series mostly up to 57.5 µM; also: nearly all actives have a fitted effect of over 55% in size
How it was run: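 Purified P. pyralis luciferase (10nM final) with 10uM D-luciferin and 10uM ATP (Km levels) in 50mM Tris acetate pH 7.5, 10mM Mg acetate, 0.01% Tween-20, 0.05% BSA; qHTS 6-point titration, ~60 µM downward; luminescence read.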
Potency is read from the fitted curve at half-maximal effect.

Sequence of Luciferin 4-monooxygenase (Photinus pyralis) (P08659 whole entry, looked up): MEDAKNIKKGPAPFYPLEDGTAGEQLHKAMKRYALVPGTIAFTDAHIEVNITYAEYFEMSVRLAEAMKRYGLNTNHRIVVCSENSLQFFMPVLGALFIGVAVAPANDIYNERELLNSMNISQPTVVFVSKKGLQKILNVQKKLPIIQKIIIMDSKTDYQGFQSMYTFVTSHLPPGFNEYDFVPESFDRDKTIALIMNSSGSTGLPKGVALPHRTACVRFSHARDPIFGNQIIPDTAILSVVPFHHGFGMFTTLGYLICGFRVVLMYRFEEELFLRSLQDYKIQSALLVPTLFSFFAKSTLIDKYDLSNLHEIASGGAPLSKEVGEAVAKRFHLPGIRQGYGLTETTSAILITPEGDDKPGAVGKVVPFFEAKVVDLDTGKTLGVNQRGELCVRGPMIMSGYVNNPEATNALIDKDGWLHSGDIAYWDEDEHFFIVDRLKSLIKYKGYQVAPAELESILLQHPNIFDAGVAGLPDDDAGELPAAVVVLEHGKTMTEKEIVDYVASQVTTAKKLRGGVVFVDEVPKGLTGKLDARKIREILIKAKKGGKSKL

Structure (SMILES)	Potency
COc1cccc(/C=N/NC(=O)CNC(=O)c2ccc(S(=O)(=O)N3CCOCC3)cc2)c1OC	inactive
Cc1ccc(-n2c(SCC(=O)c3ccccc3)nc3c([nH]c4ccccc43)c2=O)cc1	inactive
COc1ccc2[nH]cc(CCN3C(=O)c4ccc(C(=O)O)cc4C3=O)c2c1	21.3 µM (active)
COc1ccc(-c2nc3ccccc3c(=O)n2CCc2ccc(O)cc2)cc1	21.3 µM (active)
Cc1ccc(NC(=O)CN(C)C(=O)Cn2nnc(-c3ccccc3)n2)cc1	inactive
CCc1ccc(NC(=O)CN2C(=O)CSC2=O)cc1	10.7 µM (active)
Cc1ccc(-c2noc(-c3nnn(-c4cccc(C(F)(F)F)c4)c3N)n2)cc1	inactive
COCCCNc1nc2c(-c3cccc(C)c3)nnn2c2ccc(Cl)cc12	inactive
O=C(Nc1ccc(Cl)cn1)c1cnn2cccnc12	7.57 µM (active)
Cc1ccc(CNC(=O)CCC(=O)N2Cc3ccccc3Oc3ncccc32)cc1	inactive
O=C(C1COc2ccccc2O1)N(Cc1cccnc1)c1nc2c(F)cc(F)cc2s1 (configuration not stated)	inactive
O=[N+]([O-])c1ccc(NCCCO)c(C(F)(F)F)c1	inactive
CCC(C(=O)OC)n1cnc2c(oc3ccccc32)c1=O (configuration not stated)	inactive
O=C(COC(=O)Cc1c[nH]c2ccccc12)NCCc1ccccc1	inactive
CC1CCN(C2=NC(=O)/C(=C/c3ccc(O)cc3)S2)CC1	10.7 µM (active)
CCOc1ccc(OCC(=O)Nc2c3c(nn2C(C)(C)C)CS(=O)(=O)C3)cc1	inactive
O=C(CC1C(=O)N(c2ccccc2)C(=O)N1CCc1cccs1)Nc1ccc(F)cc1 (configuration not stated)	inactive
Cn1cc([N+](=O)[O-])c(C(=O)Nc2ccc3c(c2)OCCO3)n1	16.9 µM (active)
CCOc1cc(/C=N/NC(=O)CN2CCCCC2)ccc1O	inactive
CC(=O)NS(=O)(=O)c1ccccc1	inactive
COC(=O)CN(c1nc(C)c(Cl)c(OC)n1)S(=O)(=O)c1ccc(C)cc1	inactive
COc1cccc(-c2cc(C(=O)N3CCN(c4ccccc4OC)CC3)no2)c1	inactive
O=C(CCn1c(=O)oc2ccccc21)Nc1ccon1	inactive
Cc1cc(/C=C2/NC(=O)NC2=O)c(C)n1-c1cccnc1	15.1 µM (active)
CCN(C(=O)CSc1nnc(C)n2c1cc1occc12)c1ccccc1	inactive
O=C(Nc1ccc(NC(=O)c2cccs2)cc1)c1ccc2ccccc2c1	inactive

Structure (SMILES)	Potency
O=C(CSc1nc2ccccc2[nH]1)Nc1nc(-c2ccccc2)c(-c2ccccc2)o1	inactive
Cc1ccccc1NC(=O)Cc1nc(COC(=O)c2cccnc2Cl)cs1	inactive
CC(C)c1ccc(NC(=O)Cn2c3ncccc3c(=O)n2-c2ccccc2)cc1	inactive
CSc1ncc(C(=O)NCc2ccccc2Cl)c(C(F)(F)F)n1	inactive
Cc1cc(C)c(NC(=O)c2oc3ccccc3c2COc2ccccc2)c(C)c1	inactive
O=C(NCc1ccccc1)C(=O)NCC(c1ccco1)S(=O)(=O)c1ccc(Cl)cc1 (configuration not stated)	inactive
O=C(CSc1nnnn1C1CCCC1)N1CCCCC1	19 µM (active)
Cc1ccc(CCNC(=O)c2ccc3c(c2)nc2n3CCC(C)C2)cc1 (configuration not stated)	inactive
O=C(CSc1nnc2ccccn12)c1ccccc1	23.9 µM (active)
CCCC(=O)Nc1cccc(-c2cn3ccsc3n2)c1	21.3 µM (active)
CCOc1ccc(NC(=O)CCc2c(C)nn(-c3ccc(N4CCCC4)nn3)c2C)cc1	inactive
COc1cc(CN(CC2CCCO2)C(=O)c2ccccc2F)cc(OC)c1OC (configuration not stated)	inactive
CC(C(=O)N1CCc2ccccc21)N(C)CC(=O)Nc1ccc(F)cc1 (configuration not stated)	inactive
O=C(Nc1ccccc1)N1CCC(C(=O)N2CCN(Cc3ccccc3)CC2)CC1	inactive
O=S1(=O)CCC(NC(=S)SCc2ccccc2Br)C1 (configuration not stated)	inactive
Cc1cc(C(=O)OCC(=O)Nc2nccs2)c2ccccc2n1	inactive
CCC(Oc1ccccc1C)C(=O)Nc1ccc(S(=O)(=O)Nc2cc(C)on2)cc1 (configuration not stated)	inactive
Cc1cc(C)cc(OC(C)C(=O)Nc2nc3c(s2)CCCC3)c1 (configuration not stated)	inactive
COc1ccccc1N1CCN(C(=O)C2CCN(S(=O)(=O)c3c(C)noc3/C=C/c3ccc(C)cc3)CC2)CC1	inactive
CN(Cc1ccccc1)S(=O)(=O)c1ccc(F)c(C(=O)Nc2cccc(Cl)c2Cl)c1	inactive
CS(=O)(=O)c1ccc2nc(NC(=O)c3ccc(Cl)nc3)sc2c1	21.3 µM (active)
c1ccc(CNc2ncnc3[nH]ncc23)cc1	inactive
CCOC(=O)N1CCN(C(=O)CNC(=O)Cc2ccc(Cl)cc2)CC1	inactive
COc1ccc(C(=O)Nc2ccc(-n3nncc3C(C)(C)C)cc2)cc1	inactive
COc1ccc(C(=O)N2CCC(c3nc4ccccc4o3)CC2)cc1	inactive
O=C(/C=C\c1ccc2c(c1)OCO2)NC1(C(=O)Nc2ccc3c(c2)OCCO3)CCCCC1	inactive

Structure (SMILES)	Potency
Cc1nc2ccc(C(=O)N3CCSCC3)cc2s1	inactive
O=C(NCc1ccccn1)C1CCN(S(=O)(=O)c2ccc(Br)cc2)CC1	inactive
CN(C(=O)CSc1nnc(NC(=O)Nc2ccccc2)s1)c1ccccc1	inactive
CCCOc1cccc(C(=O)Nc2cccc(NC(=O)c3ccc(C(C)(C)C)cc3)c2)c1	1.69 µM (active)
COc1cc(F)c(C2=CC(=O)CC(C)(C)C2)cc1F	inactive
CCCC(=O)Nc1cccc(NC(=S)NC(=O)C(C)Oc2ccc(Cl)cc2Cl)c1 (configuration not stated)	inactive
Cc1ccc(S(=O)(=O)n2nc(-c3ccc(Cl)cc3)nc2NCc2ccccc2)cc1	inactive
CCC(=O)N1CCc2cc(S(=O)(=O)NCCC(=O)Nc3cccc(C)c3C)ccc21	inactive
Cc1cc(-c2n[nH]c(=S)n2-c2ccc(C)c(C)c2)no1	inactive
Cc1cc(C)cc(OCC(=O)NNC(=O)CCN2C(=O)c3ccccc3C2=O)c1	inactive
O=C1CC2(CCN(C(=O)COc3ccc(F)cc3)CC2)Oc2ccccc21	inactive
COc1cccc(C(=O)n2ccc(-c3cccs3)n2)c1	3.38 µM (active)
C=CCn1c(SCc2ccc(C(=O)NCCO)cc2)nc2ccccc2c1=O	inactive
COc1cccc(NC(=O)CSc2nccn(-c3ccc4c(c3)OCCO4)c2=O)c1	inactive
COc1ccc(CNC(=O)COC(=O)c2ccc(C)c(S(=O)(=O)N3CCOCC3)c2)cc1OC	inactive
CN(C)c1ccnc(Nc2ccc(F)cc2)c1C#N	inactive
Cn1c(SCc2nc3ccccc3s2)nnc1-c1ccc2c(c1)OCO2	inactive
O=C(NCCCN1CCOCC1)c1cc(-c2ccccc2F)no1	inactive
CCc1ccc(NC2Nc3cc(C)nn3S2)cc1 (configuration not stated)	4.78 µM (active)
Cc1ccc(/C=N/NC(=O)c2sccc2OCc2ccc(F)cc2)cc1	1.35 µM (active)
COc1ccc(/C=N/Nc2ccccc2C(=O)O)cc1	0.151 µM (active)
COc1ccc(CNC(=O)COCc2cc(-c3cccs3)on2)cc1OC	inactive
Cc1cc(C)c(/C=C/c2onc(C)c2S(=O)(=O)N2CCC(C(=O)Nc3ccc(Cl)cc3C)CC2)c(C)c1	inactive
COCCN(CCOC)c1nc(N)c2c(N)nc3c(c2c1C#N)CC(=O)N3Cc1ccc(Cl)cc1	inactive
O=C(CN(C(=O)c1csnn1)c1cccc(Cl)c1)NC1CCCC1	inactive
CCN(CC)CCCSc1nc2ccccc2s1	inactive

Structure (SMILES)	Potency
O=C(COC(=O)c1ccncc1)c1ccccc1	23.9 µM (active)
CC(=O)N1CCCc2cc(S(=O)(=O)Nc3ccc(Cl)cc3F)ccc21	inactive
CC(=O)Nc1cccc(-c2cnc3ccccc3n2)c1	12 µM (active)
Cc1ccc(S(=O)(=O)NCCc2nnc3ccc(SCc4cccnc4)nn23)cc1	inactive
CN(CC(=O)Nc1c(Cl)cccc1Cl)C(=O)CC1OC(=O)c2ccccc21 (configuration not stated)	inactive
COc1ccc(Cl)cc1NC(=O)CSc1nc2ccccc2c2nc(-c3ccccc3)nn12	inactive
CCSc1nsc(NC(=O)Nc2cccc(C(C)=O)c2)n1	19 µM (active)
COc1c(Cl)cc(C(=O)N(Cc2ccccc2F)C2CCS(=O)(=O)C2)cc1Cl (configuration not stated)	inactive
COc1ccc2c(c1)CCc1c(C(=O)N3CCCC3)noc1-2	12 µM (active)
O=C(Nc1ccccc1)N1CCN(C2c3ccccc3-c3ccccc32)CC1	inactive
Cc1ccccc1-c1nc(CS(=O)(=O)CC(=O)Nc2cc(Cl)cc(Cl)c2)c(C)o1	inactive
Cc1cc(F)ccc1NC1(c2ccccc2)C(=O)c2ccccc2C1=O	inactive
O=C(Nc1ccccc1)c1ccccc1NC(=O)C(F)(F)F	inactive
Cc1ccc(S(=O)(=O)N2CCOCC2)cc1NC(=O)COC(=O)c1cnccn1	inactive
Cc1cc(Cl)c2oc(C(=O)NC(C)c3ccncn3)c(C)c2c1 (configuration not stated)	inactive
CCN(C(=O)Cn1cnc2sc(C)c(S(=O)(=O)N3CCN(c4ncccn4)CC3)c2c1=O)c1ccccc1F	inactive
Cc1ccc(N2CCN(C(=O)CCc3c(C)nc4c(c3C)c(=O)n(C)c(=O)n4C)CC2)c(C)c1	inactive
O=C(NC1CC(=O)N(c2ccc(F)cc2)C1)c1cccs1 (configuration not stated)	inactive
CCOc1ccccc1NC(=O)Cn1c(=O)n(Cc2ccccc2)c(=O)c2c(C)c(C(=O)N(C)C)sc21	inactive
COc1ccccc1N1CC(C(=O)NCCN2C(=O)S/C(=C\c3cccnc3)C2=O)CC1=O (configuration not stated)	inactive
CC(C)(C)NS(=O)(=O)c1ccc(NC(=O)NC2CCCCC2)cc1	inactive
CN(CC(=O)Nc1ccc(Cl)cc1)C(=O)c1ccc(COc2ccccc2)cc1	inactive
O=C(CNC(=O)c1cccnc1)N/N=C/c1cccnc1	inactive
Cc1nc(N2CCOCC2)nc2c1CCCC2	inactive

Reference: PubChem BioAssay AID588342 (National Center for Advancing Translational Sciences (NCATS), 2011)
